PLK1 PBD block: qHTS for Inhibitors of PLK1-PDB (polo-like kinase 1 - polo-box domain): Primary Screen. Serine/threonine-protein kinase PLK1 (Homo sapiens), P53350. Plk1 PBD binding of FITC phosphopeptide, fluorescence polarization. Potency, µM, for inactives: max response, negative = inhibition, hits mostly inhibitors. actives 2.8% (n = 360,000). AID 720504, 2013; also: series mostly up to about 57 µM; % is scaled to controls: 0 for no effect and ±100 for the full control effect; nearly all actives have a fitted effect of over 65% in size
PKM2 act: qHTS Assay for Activators of Human Muscle isoform 2 Pyruvate Kinase | Pyruvate kinase PKM (Homo sapiens), P14618 | purified PKM2, Kinase-Glo ATP luminescence, activation; response scale: 0% is enzyme alone, no compound | Potency, µM (doses to about 57.5 µM), without a hit: at the highest dose activation, actives largely listed as activators | actives 0.34% (n = 260,000) | AID 1631, 2009; also: % is scaled to controls: 0 for no effect and ±100 for the full control effect; nearly all actives have a fitted effect of over 55% in size
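ATP formation by purified human PK-M2, quantified via coupled luciferase luminescence after 1 h at room temperature with 0.1 mM ADP and 0.5 mM PEP final.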
Mito fusion yeast: qHTS Assay for Small Molecule Inhibitors of Mitochondrial Division or Activators of Mitochondrial Fusion | S. cerevisiae fusion-defective mutant growth rescue, CellTiterGlo 48 h | Potency, µM (doses to about 46.1 µM), inactives show at the highest dose growth rescue (activation), actives largely listed as activators | actives 0.23% (n = 320,000) | AID 485298, 2010; also: % of control where 0% means no effect; nearly all actives have a fitted effect of over 45% in size
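Compounds are tested for their ability to restore growth of mitochondrial fusion-defective yeast strains at non-permissive 37C in YPEG medium over 48 hours. Viability is quantified by luciferase luminescence.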
KAT2A inh: qHTS Assay for Inhibitors of GCN5L2; GCN5L2 HAT assay, ThioGlo1 CoA-SH fluorescence; Potency, µM (series often up to 58.9 µM), without a hit: top-dose activity change, negative = inhibition, usual class: inhibitors; actives 0.21% (n = 390,000); AID 504327, 2011; also: % is scaled to controls: 0 for no effect and ±100 for the full control effect
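GCN5L2 (20 nM) in 50mM HEPES pH 7.5, 0.1mM EDTA, 0.01% Tween-20 preincubated 15 min with compounds at room temperature. Reaction started with H3(1-25) 75uM, acetyl-CoA 70uM, ThioGlo1 50uM; CoA-thiol fluorescence (Ex340/Em540) read at 0 and 20 min.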
GLS inh: qHTS for Inhibitors of Glutaminase (GLS); Glutaminase kidney isoform, mitochondrial (Homo sapiens), O94925; AID 624170, 2012; Potency, µM (doses to about 45.5 µM), inactives show at the top dose activity change, negative = inhibition, most hits filed as inhibitors; actives 0.21% (n = 410,000); GLS enzymatic activity, qHTS titration; also: % is scaled to controls: 0 for no effect and ±100 for the full control effect
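hKGA in 45 mM KH2PO4 pH 8.2, 0.02% Tween-20 with pin-transferred compounds; 1 mM L-glutamine (stock) plus glutamate oxidase/HRP/Amplex Red coupling added. Fluorescence read initially and after 30 min at RT.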
VDR inhibitor: Inhibitors of the vitamin D receptor (VDR): qHTS. Vitamin D3 receptor (Homo sapiens), P11473. VDR-SRC2-3 peptide fluorescence polarization, 2 h. Potency, µM, for inactives: max response, negative = inhibition, hits mostly inhibitors. actives 0.93% (n = 400,000); also: % is scaled to controls: 0 for no effect and ±100 for the full control effect
Target sequence (P11473 whole entry, looked up): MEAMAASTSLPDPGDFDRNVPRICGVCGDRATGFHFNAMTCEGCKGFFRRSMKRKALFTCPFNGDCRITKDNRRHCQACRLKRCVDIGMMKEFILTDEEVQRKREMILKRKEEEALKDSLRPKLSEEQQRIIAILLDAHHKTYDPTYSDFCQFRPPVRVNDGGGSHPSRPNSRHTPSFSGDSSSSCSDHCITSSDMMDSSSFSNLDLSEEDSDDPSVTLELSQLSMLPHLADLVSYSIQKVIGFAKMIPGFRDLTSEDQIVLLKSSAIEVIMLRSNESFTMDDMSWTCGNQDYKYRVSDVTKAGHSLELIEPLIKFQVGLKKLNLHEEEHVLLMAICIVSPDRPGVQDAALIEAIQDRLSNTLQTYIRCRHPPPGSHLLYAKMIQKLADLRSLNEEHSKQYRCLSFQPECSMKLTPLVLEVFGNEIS
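After 23 nl compound addition and a short centrifugation, plates sat for 2 hours at ambient temperature; polarization of fluorescence then indicated loss of VDR binding to peptide SRC2-3.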
Numbers without * were called inactive; ? = inconclusive; . = no result shown; ! = a repeat was not active; [ ] = remark or other dose. Rows were chosen to be rich in hits. Some 3.4% of all compounds tested hit in one or more screens of this group. Calls follow the shape of the dose curve; as a rule, active = well fitted curve in the direction sought with a large enough effect; inconclusive = small, poorly fitted or top-dose-only effect, or another doubt; inactive = no such curve, though single readings can be large; an effect the other way counts as inactive or inconclusive. Potency is read from the fitted curve at half-maximal effect.

SMILES | PLK1 PBD block | PKM2 act | Mito fusion yeast | KAT2A inh | GLS inh | VDR inhibitor
Cc1nn2c(N)c(C#N)cnc2c1-c1ccccc1 | -12% | -1% | 16% | -11% | 7% | -6%
CCCCN(C)CCCNC(=O)c1cc(=O)[nH]c2ccc(S(=O)(=O)N3CCCCC3C)cc12 (stereo not drawn) | -11% | 5% | 35µM* | -4% | -11% | -6%
O=C(NCCCN1CCCC1=O)c1sc2ccccc2c1Cl | 1% | 8% | -1% | -17% | 4% | 2%
NCCCC[C@H]1NC(=O)[C@H](CCC(=O)O)NC(=O)c2cc([N+](=O)[O-])cc(I)c2OCC[C@@H](C(N)=O)NC1=O | 7.5µM* | 0% | 1% | -3% | ? | ?
c1csc(CNc2ncnc3ccc(-c4ccoc4)cc23)c1 | . | . | 19% | -11% | -9% | 32µM*!
Cn1c(N)c(C#N)c2c(c1=S)CSC(C)(C)C2 | -27% | 0% | -1% | -5% | 24% | -15%
COc1ccc(C(C(=O)NC2CCCC2)N2CCc3ccccc32)cc1 (stereo not drawn) | -4% | ? | 1% | -3% | 0% | -18%
COc1ccc(CCN2C(=O)NC(NC(C)=O)(C(F)(F)F)C2=O)cc1OC (stereo not drawn) | -1% | -7% | 0% | 22% | -3% | -11%
CNc1nc(NC#N)nc(SC)n1 | 30µM* | -1% | -5% | 21% | 44% | ?
CCS(=O)(=O)N1CCC(C(=O)Oc2ccc(Br)cc2)CC1 | -26% | -1% | 0% | -4% | 4% | -11%
N#Cc1cccc(-c2nc(NCc3ccccc3)c3ccccc3n2)c1 | . | . | . | ? | . | 45µM*
COc1ccccc1NC(=O)CSc1nc2c(sc3ccccc32)c(=O)n1CCN(C)C | ? | 6% | 5% | -18% | -22% | 79µM*
O=C(Cn1sc2ccccc2c1=O)Nc1ccccc1 | 1.2µM* | . | . | . | 7.1µM* | .
O=C(COC(=O)Cc1cccc(C(F)(F)F)c1)Nc1cccc2ccccc12 | -2% | -7% | 0% | 33% | -4% | -10%
COc1ccc(C(=O)NC(=S)Nc2cccnc2)cc1[N+](=O)[O-] | -12% | -3% | -10% | -1% | 44% | -9%
Cc1ccc(C(O)c2ncc(-c3ccccc3Cl)[nH]2)cc1 (stereo not drawn) | 5% | . | . | . | 6% | .
O=c1c2ccccc2ncn1Cc1ccc2c(c1)OCO2 | -5% | 3%[11.5 µM] | 3% | 2% | 1% | -7%
COc1ccc(-c2nnc(SCC(=O)NNC(=O)Cc3ccccc3)n2C)cc1OC | 27µM* | 3% | -2% | -1% | ? | 40µM*
COc1cc(C)c(S(=O)(=O)NOCc2ccccc2)c(C)c1C | -19% | 9% | 2% | -11% | 6% | -17%
O=[N+]([O-])/C=C/c1c(OCc2ccccc2)ccc2ccccc12 | . | 20% | 0% | -5% | . | .
CC=CCn1c(SCc2ccccc2)nc2c1c(=O)[nH]c(=O)n2C | 27µM* | . | . | . | -25% | .
Cc1ccc(C(=O)Nc2nc(=O)n(C)s2)cc1 | 3% | 5% | 7% | 1% | -6% | -11%
C[N+](C)(C)CCC(=O)c1cccc2ccccc12 | . | . | . | ? | . | 2µM*
Cn1cccc1C(=O)N1CCC2(CCN(Cc3ccncc3)CC2)CC1 | . | . | . | 6% | . | 4%
CC(=O)N1CCN(C(=S)Nc2ccc(SC(F)F)cc2)CC1 | 21µM* | 0% | 0% | 2% | 0% | -6%
SMILES | PLK1 PBD block | PKM2 act | Mito fusion yeast | KAT2A inh | GLS inh | VDR inhibitor
Cc1ccc(S(=O)(=O)NC(C)(C)CN2CCC(Cc3ccccc3)CC2)cc1 | -4% | 3% | 1% | -7% | 9% | 16%
O=C(CCc1nnc(-c2ccc3c(c2)OCO3)o1)NCCc1ccccc1F | 12µM* | . | 4% | -4% | ? | ?
C=CCn1c(SCC(=O)NCCC2=CCCCC2)nc2ccc(Cl)cc2c1=O | 11µM* | -2% | -5% | -3% | 13% | ?
Cc1nc(N2CCCCC2)sc1C(=O)c1ccc(SCCO)c([N+](=O)[O-])c1 | 8.4µM* | -7% | 0% | -19% | ? | ?
CC1(C)SC(=S)N(/N=C/c2cccnc2)C1N(O)C(=O)Nc1ccccc1 (stereo not drawn) | 2% | 1% | 1% | -8% | 51% | -4%
COc1ccccc1OCCn1c(=S)[nH]c2ccccc21 | ? | -2%[11.5 µM] | -9% | -10% | 23% | -16%
COc1ccc2ccccc2c1C1CC(=O)N2CN(C3CCCCC3)CSC2=C1C#N (stereo not drawn) | 13µM* | -4% | 0% | -27% | -17% | 89µM*
Cc1ccc(NS(=O)(=O)c2ccc(-c3coc(C)n3)cc2)c(Cl)c1 | 0% | . | . | . | -13% | .
Cc1ccccc1C(c1ncccc1C)N(C)C(=O)C1CCN(CCOc2ccc(Cl)cc2Cl)CC1 (stereo not drawn) | -2% | . | . | . | 11% | .
CCCn1c(NCc2cccc(OC)c2O)nc2ccccc21 | -3% | 25µM* | 0% | 0% | 10% | 7%
O=C(c1ccc2nc(Cc3ccccc3F)oc2c1)N1CC[C@H](O)C1 | 24µM* | -1%[0.46 µM] | -3% | -3% | 15% | ?
Cn1c(=O)c2c(nc(N/N=C/c3ccncc3)n2Cc2ccccc2)n(C)c1=O | -3% | 0% | 0% | -3% | 13µM* | 8%
O=c1c(Cc2ccc(Cl)cc2)c(O)ccn1Cc1cccs1 | -8% | 8% | 2% | -5% | 8% | 1%
Cc1oc(=O)oc1CN1CCN(c2cc3c(cc2F)c(=O)c(C(=O)O)c2n3C(C)S2)CC1 (stereo not drawn) | . | . | . | -22% | -3% | ?
CCOC(=O)NC(N(O)c1cccc(Cl)c1)C(Cl)(Cl)Cl (stereo not drawn) | ? | 2% | -4% | 1% | 0% | 32µM*
O=C(COc1ccc(/C=C\[N+](=O)[O-])cc1)N1CCOCC1 | ? | 13% | -9% | -12% | -20% | ?
Cn1cc(S(=O)(=O)c2ccccc2)c(=O)c2cc(Cl)ccc21 | 27µM* | . | 0% | 3% | 10% | ?
